# Experimental data from publication PMC4336329 (PLoS ONE, 2015).
# Out of some 310,000 compounds screened, about 14,000 (4.5%) showed an effect of 50% or more. The effect is printed as a negative number. The entries come from a sample that favours strong results as a whole.
# Biological target: human ether-à-go-go-related gene (hERG) potassium channel (human, UniProt Q12809)
# Test: primary screen, population patch clamp on CHO cells stably expressing hERG; higher = less effect of the substance
# 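Note: peak tail current of the secondary pulse compared with the same well before compound.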
# Chain of human ether-à-go-go-related gene (hERG) potassium channel (Q12809 whole entry, looked up): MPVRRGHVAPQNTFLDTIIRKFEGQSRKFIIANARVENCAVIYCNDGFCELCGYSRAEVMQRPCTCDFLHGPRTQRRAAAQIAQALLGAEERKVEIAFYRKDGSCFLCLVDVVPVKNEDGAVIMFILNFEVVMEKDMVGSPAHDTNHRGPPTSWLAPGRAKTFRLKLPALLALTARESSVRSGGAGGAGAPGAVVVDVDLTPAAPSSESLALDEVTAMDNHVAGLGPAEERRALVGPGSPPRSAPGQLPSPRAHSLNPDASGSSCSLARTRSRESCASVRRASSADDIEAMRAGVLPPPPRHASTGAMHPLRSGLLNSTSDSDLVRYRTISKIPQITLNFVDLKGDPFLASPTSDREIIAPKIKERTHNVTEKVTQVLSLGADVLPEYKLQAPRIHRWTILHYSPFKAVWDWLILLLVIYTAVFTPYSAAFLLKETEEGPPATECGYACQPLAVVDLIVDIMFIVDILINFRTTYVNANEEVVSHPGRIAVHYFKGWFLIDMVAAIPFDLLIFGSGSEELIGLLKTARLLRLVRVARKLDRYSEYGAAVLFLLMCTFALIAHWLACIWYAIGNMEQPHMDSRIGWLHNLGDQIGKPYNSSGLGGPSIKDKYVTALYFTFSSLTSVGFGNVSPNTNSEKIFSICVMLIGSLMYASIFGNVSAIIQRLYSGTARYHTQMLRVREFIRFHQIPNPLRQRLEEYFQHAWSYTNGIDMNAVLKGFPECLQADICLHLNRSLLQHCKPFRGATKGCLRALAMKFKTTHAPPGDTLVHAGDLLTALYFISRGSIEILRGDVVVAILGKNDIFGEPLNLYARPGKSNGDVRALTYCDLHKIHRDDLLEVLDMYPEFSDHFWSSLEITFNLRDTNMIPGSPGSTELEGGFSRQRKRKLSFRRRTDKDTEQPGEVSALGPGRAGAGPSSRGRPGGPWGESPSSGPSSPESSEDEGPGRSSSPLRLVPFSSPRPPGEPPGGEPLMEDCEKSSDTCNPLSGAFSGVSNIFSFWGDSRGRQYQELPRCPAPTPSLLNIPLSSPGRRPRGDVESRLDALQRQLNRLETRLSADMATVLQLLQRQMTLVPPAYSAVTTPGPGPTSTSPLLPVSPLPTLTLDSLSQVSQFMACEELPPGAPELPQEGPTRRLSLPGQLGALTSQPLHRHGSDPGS
row,Structure (SMILES),"hERG current change (%, negative = inhibition) at 10uM [%]"
1,CCn1ncc(C2=NOC(C(=O)Nc3c(C)nn(Cc4ccc(F)cc4)c3C)C2)c1C (centres unmarked),10.3
2,CCN(CC)S(=O)(=O)c1cc(C(=O)Nc2cccnc2Cl)ccc1Cl,8.87
3,CCOC(=O)c1ccc(-n2c(CN3CCOCC3)nc3ccc([N+](=O)[O-])cc3c2=O)cc1,1.65
4,CCc1nnc(NC(=O)CSc2nc3cc(OC)c(OC)cc3cc2C)s1,5.07
5,C[C@@H](C(=O)NCc1ccccc1)[C@H]1C[C@]1(C)[C@H](NC(=O)OCc1ccccc1)c1ccccc1,-21.3
6,Cc1ccc(CO/N=C/C2=C(Cl)c3ccccc3CC2)cc1,16.8
7,CC(NC(=O)CSc1nnc(-c2cc3cc(Cl)ccc3o2)n1C)c1ccccc1 (centres unmarked),-12
8,COc1ccc2c(c1)C(=O)Cc1ccccc1O2,0.762
9,CCN(CC)CCCNc1cc(C(F)(F)F)c(C#N)c2nc3ccccc3n12,-18.4
10,O=C(NCCCN1CCOCC1)c1c(O)c2cc(Br)cc(Br)c2[nH]c1=O,-64.6
11,O=C(Nc1ccc2c(c1)CCC2)c1ccccc1,9.66
12,O=C(NC1CCCc2c1cnn2-c1cc(F)cc(F)c1)c1ccncc1 (centres unmarked),-64.1
13,Cl.NCC(O)(c1ccc(Cl)cc1)c1ccc(Cl)cc1,-5.47
14,Cc1cc(C)c(NC(=O)CSc2nc3ccccc3c(=O)n2CCCN2CCOCC2)c(C)c1,-47.6
15,FC(F)(F)c1nnc2c(Sc3ccccc3)nc3ccc(Cl)cc3n12,12.2
16,N=C1C(c2ccc(Br)cc2)=C(O)C2CCc3ccccc3N12 (centres unmarked),-30.5
17,COCCCNC(=O)CCNS(=O)(=O)c1ccc(C)cc1,-1.45
18,COc1ccc2cc(Br)ccc2c1CC(=O)N(C)C,10.7
19,N#CC1=C(SCc2ccc(C#N)cc2)N=C(N)C(c2nc(-c3ccccc3)cs2)C12CCCCC2 (centres unmarked),12.3
20,CCc1ccccc1NC(=O)NC(C)c1ccc2c(c1)OCO2 (centres unmarked),14

row,Structure (SMILES),"hERG current change (%, negative = inhibition) at 10uM [%]"
1,CS(=O)(=O)NCCNc1ccc(C(F)(F)F)cc1[N+](=O)[O-],-6.08
2,COc1ccc(/C=N/NC(=O)c2ccncc2)cc1Cn1nc([N+](=O)[O-])c(Br)c1C,-49.4
3,Cc1c(C(=O)N2CCCCCC2)c(S(=O)(=O)Nc2cccc(F)c2)c(C)n1C,9.56
4,COc1cc2cc(CCCOC(=O)c3ccc(F)cc3)oc(=O)c2cc1OC,-29.5
5,CCOc1ccc(C(=O)Nc2c(C(=O)N3CCC(N4CCCCC4)CC3)oc3ccccc23)cc1,-83.2
6,CCN(CC)C(=O)CC(c1ccc(OC)cc1)c1c(O)cc(OC)cc1OC (centres unmarked),-1.57
7,CN(CC(=O)Nc1ccc(Cl)cc1)C1CCCCC1,-10
8,COc1ccc(C)c2sc(N(CCN(C)C)C(=O)c3ccc4ccccc4c3)nc12.Cl,-20.7
9,CC1Cc2ccccc2N1S(=O)(=O)c1cccc(C(=O)NCCCn2ccnc2)c1 (centres unmarked),-50.1
10,NS(=O)(=O)c1ccc(CCNC(=O)c2ccc(OCC3CCCO3)cc2)cc1 (centres unmarked),19.9
11,Cc1ccc(S(=O)(=O)NC(=NC2CCCCC2)c2ccccc2)cc1,-55.2
12,O=C(CSc1ccccc1)NCCSCc1ccccc1,-3.89
13,Cc1[nH]n(-c2ccc([N+](=O)[O-])cc2)c(=O)c1C=NCCc1c(C)[nH]c2ccccc12,1.38
14,CN(C)S(=O)(=O)c1cccc(C(=O)N(Cc2ccc(F)cc2)Cc2ccco2)c1,-52.3
15,Cc1ccccc1Nc1nc(N)nc(CN2CCN(C(=O)c3ccccc3)CC2)n1,-37.9
16,Cc1ccc(S(=O)(=O)N(C)C)cc1NC(=O)COC(=O)CNC(=O)c1cccs1,14.5
17,CCN1CCc2c(sc(NC(=O)c3ccc(C(=O)c4ccccc4)cc3)c2C(N)=O)C1.Cl,-55.4
18,CCn1ccnc1CN1CCC(n2nccc2NC(=O)c2ccccc2OC)CC1,-69.9
19,S=C(NCCN1CCOCC1)Nc1ccc(Br)cc1,5.71
20,CN1CCN(C(=O)c2c(NC(=O)c3ccco3)sc3c2CCC(C(C)(C)C)C3)CC1 (centres unmarked),-69.5

row,Structure (SMILES),"hERG current change (%, negative = inhibition) at 10uM [%]"
1,Cc1cc(-n2c(C)cc(C(=O)CSc3nnnn3-c3ccc(Cl)cc3)c2C)no1,-3.04
2,Cl.O[C@@H](c1cc(C(F)(F)F)nc2c(C(F)(F)F)cccc12)[C@H]1CCCCN1,6.31
3,O=C(COC(=O)CCNS(=O)(=O)c1ccc2c(c1)OCCO2)NC1CCCc2ccccc21 (centres unmarked),-0.954
4,COc1ccc(NC(=O)c2ccc(-c3nn(C)c(=O)c4ccccc34)cc2)cc1C(N)=O,6.4
5,COc1ccccc1NC(=O)Cn1cnc2c(cnn2-c2ccc(C)c(C)c2)c1=O,12.1
6,Cc1ccc(C(=O)N/C(=C\c2ccc(-c3cccc([N+](=O)[O-])c3)o2)C(=O)NCCCN2CCOCC2)cc1,-74.9
7,COc1ccc(NC(=S)Nc2cccnc2)c(OC)c1,8.2
8,O=C(c1ccc(-n2cccn2)cc1)N1CCN(c2ncccc2C(F)(F)F)CC1,-60.4
9,FC(F)(F)c1cccc(Cc2noc(CN3CCCCC3c3ccccn3)n2)c1 (centres unmarked),-8.11
10,Cc1ccc(S(=O)(=O)NCC(=O)N/N=C/c2ccc(Cl)cc2)cc1,-3.55
11,O=C(CN1CCCCCCC1)N/N=C/c1ccccc1F,-35.6
12,CN(C)S(=O)(=O)c1cccc(-c2cn3ccccc3n2)c1,-2.91
13,O=C(NCCN1CCCC1)C1CCN(S(=O)(=O)N2CCC3(CC2)OCCO3)CC1,20.5
14,O=C(Nc1cccnc1)Nc1cc(Cl)cc(Cl)c1,6.81
15,CN1CCN(Cc2nc3ccccc3c(=O)n2CC#N)CC1,-2.87
16,CC1(C)Cc2c(C#N)c(NCCCO)nc(-c3ccccc3)c2CO1,-56
17,Oc1c(Br)cc(Cl)cc1C=Nc1ccc(N2CCOCC2)cc1,19.6
18,Cc1ccc(S(=O)(=O)NNC(=O)Cc2cccn2C)cc1,11.2
19,CCCOC(=O)c1ccc(NC(=O)c2cc(OC)c(OC)c(OC)c2Br)cc1,8.82
